Most compounds without a hit are left out; they make up all but 1.7% or so of the library.
GLP-1R agonist = GLP-1 receptor (human) agonism; P43220; HEK293 GLP-1R CRE-luciferase, luminescence, 4-6 h; cells express a hypersensitive GLP-1R form; Potency, µM (titrated, usually from 45.6 µM), for the others: top-dose activation, usual class: activators; 380,000 compounds, 0.007% hits; further: % of control where 0% means no effect
GLP1R cytotox = cytotoxic in the GLP-1 receptor inverse agonist counter-screen; HEK293 cAMP-luciferase reporter cells, luminescence, 24 h; Potency, µM (titrated, usually from 38.3 µM), without a hit: top-dose activity change, negative = inhibition, most hits filed as inhibitors; 410,000 compounds, 0.13% hits; AID 624418;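 further: loss of luciferase light is scored as toxicity; on the % scale 0 is the no-effect control and ±100 the full control effect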
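Cells in DMEM/10% Nu serum/1% pen-strep, 1536-well format. Pre-incubated 12 h, dosed with 23 nL compound, incubated a further 24 h. Luciferase detection, 12 min at room temp, luminescence.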
PTHR1 agonist = activates the human parathyroid hormone receptor PTHR1. Q03431. Potency, µM (top dose mostly 115 µM), for inactives: at the highest dose activation, hits mostly activators. HEK293 GP2 PTHR1 cells, GloSensor cAMP luminescence, 1 h. 410,000 compounds, 0.075% hits; further: nearly all actives have a fitted effect of over 55% in size
Target sequence (Q03431 whole entry, looked up): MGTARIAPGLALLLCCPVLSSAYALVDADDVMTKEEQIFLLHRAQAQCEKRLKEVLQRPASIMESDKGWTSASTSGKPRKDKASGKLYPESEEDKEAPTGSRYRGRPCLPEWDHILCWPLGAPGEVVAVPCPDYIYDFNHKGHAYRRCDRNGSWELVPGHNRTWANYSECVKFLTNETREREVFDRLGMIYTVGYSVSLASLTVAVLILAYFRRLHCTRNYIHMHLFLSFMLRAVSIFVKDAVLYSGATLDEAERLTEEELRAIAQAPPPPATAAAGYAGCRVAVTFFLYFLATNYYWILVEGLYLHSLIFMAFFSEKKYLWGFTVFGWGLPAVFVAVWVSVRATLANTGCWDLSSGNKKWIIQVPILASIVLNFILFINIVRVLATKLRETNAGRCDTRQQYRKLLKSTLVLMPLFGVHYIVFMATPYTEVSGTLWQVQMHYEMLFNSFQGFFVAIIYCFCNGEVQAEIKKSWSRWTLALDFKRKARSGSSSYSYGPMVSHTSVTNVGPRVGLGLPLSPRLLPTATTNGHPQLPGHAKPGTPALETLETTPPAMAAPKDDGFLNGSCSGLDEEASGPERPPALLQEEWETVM
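HEK-293-derived GP2 cells expressing PTHR1 and a GloSensor cAMP reporter, 3,000/well, plated overnight, given luciferin plus IBMX (each 0.5 mM as added) for 1 h at 37 °C, then compound for 1 h at 37 °C. Luminescence was read after 15 min at room temperature.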
GLP-1R inv ag = GLP-1 receptor (human) inverse agonism; P43220; Potency, µM (top dose mostly 38.3 µM), without a hit: top-dose activity change, negative = inhibition, actives largely listed as inhibitors; 410,000 compounds, 1.6% hits; AID 624417; HEK293 GLP-1R CRE-luciferase, luminescence, 24 h; GLP-1R form is constitutively active; further: on the % scale 0 is the no-effect control and ±100 the full control effect; nearly all actives have a fitted effect of over 55% in size
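Stable HEK293 clone (constitutively active GLP-1R + cAMP-response luciferase); 200 cells/uL plated, 12 h pre-culture, compound 24 hr, 37 deg C/5% CO2; detection reagent 12 min RT; luminescence.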
Numbers without * were called inactive; i = inactive; ? = inconclusive; · = not tested or not shown; [ ] = dose if it differs, or a comment. The call rests on the fitted dose curve; in most records, active means well fitted curve in the direction sought with a large enough effect; inconclusive means small, poorly fitted or top-dose-only effect, or another doubt; inactive means no such curve, though single readings can be large; an effect the other way counts as inactive or inconclusive. Potency means the concentration at half of the fitted maximal effect.

SMILES	GLP-1R agonist	GLP1R cytotox	PTHR1 agonist	GLP-1R inv ag
O=S(=O)(NC1c2cccc3cccc(c23)C1N1CCN(CCO)CC1)c1ccccc1 (centres undefined)	-18%	?	-11%[57.5 µM]	?
CCc1ccccc1NC(c1nnc(-c2cccc(F)c2)o1)c1ccc(F)cc1Cl (centres undefined)	·	-1%	i	11µM*
CCO[C@@H]1OC(C(=O)Nc2ccccc2)=C[C@H](c2ccc(C(F)(F)F)cc2)[C@H]1CCCO	-1%	-13%	-36%	4.5µM*
COc1ccc(CCC(=O)NCc2nc3cccnc3n2Cc2ccc(C)cc2)cc1	·	-11%	-16%	2%
C[C@@H](c1ccccc1)N1C[C@H](COCc2ccccc2)Oc2cc(N3CC[C@H](O)C3)ccc2S1(=O)=O	-1%	-12%	-13%	10µM*
COc1ccc(C(=O)NCC(c2cccs2)N2CCOCC2)cc1OC (centres undefined)	10%	-8%	-29%	5%
CCCCCC[n+]1c(-c2ccccc2)csc1Nc1ccccc1	0%	0%	-32%	2.2µM*
COCCNC(=S)N/N=C(\C)CCc1ccc2c(c1)OCO2	46%	?	-8%	?
Cc1ccc(-c2nc(NCCN3CCOCC3)c3ccccc3n2)cc1	9%	-8%	i	0%
CCN1CCN(c2ccc(N3CCN(S(=O)(=O)c4ccc(C)c([N+](=O)[O-])c4)CC3)nn2)CC1	-2%	-7%	-25%	1.6µM*
CCc1ccc(-n2nc3ccc(NC(=O)c4ccc(C#N)cc4F)cc3n2)cc1	0%	-11%	i	0%
Cc1ccc(C2C(=O)N(C3CCCCCC3)CC(=O)N2CCC2=CCCCC2)cc1 (centres undefined)	·	5%	i	-5%
Cc1oc(-c2ccc(C(=O)NCCC(C)C)cc2)nc1CN1CCc2ccccc21	0%	0%	-27%	?
CCOC(=O)C1(Nc2nccs2)Sc2ccccc2NC1=O (centres undefined)	-6%	?	-15%	?
CC(C)(C)c1ccc(Cn2c(=O)cnc3ccccc32)cc1	7%	?	-31%	5µM*
CC(C)c1nc2ccc(C(=O)NCCCN3CCN(c4cccc(Cl)c4)CC3)cc2o1	·	-17%	i	10µM*
CC(C)C(c1nnnn1CC1CCCO1)N1CCN(Cc2ccc3c(c2)OCO3)CC1 (centres undefined)	-7%	-2%	i	7%
Cc1sc(-n2cccc2)c(C(C)NC(=O)Nc2cccc(C(F)(F)F)c2)c1C (centres undefined)	·	-7%	-46%	8.9µM*
COc1ccc(C(=O)NCC(c2ccco2)N2CCc3ccccc3C2)c(OC)c1 (centres undefined)	3%	-5%	i	?
C[C@@H]1CC2[C@@H]3C[C@H](F)C4=CC(=O)C(Cl)=C[C@]4(C)[C@@]3(F)[C@H](O)C[C@]2(C)[C@@]1(O)C(=O)CO (some centres undefined)	0%	·	·	·
COC(=O)N/N=C/c1cn(Cc2ccccc2F)c2ccccc12	5%	1%	i	?
Cc1ccc(NC(=O)CN(C)C(=O)Cc2ccc(Cl)c(Cl)c2)cc1	14%	-2%	i	7.9µM*
Cc1ccc(C)c(OCCC(=O)NCCc2ccc(Cl)cc2)c1	16%	-6%	-88%	10µM*
O=C(c1ccco1)N1c2ccccc2Sc2ccccc21	0%	-9%	-28%	?
Cc1nn2c(=O)cc(COC(=O)c3ccc(NC(=O)COc4ccc(Cl)cc4)cc3)nc2s1	·	-22%	-15%	?
SMILES	GLP-1R agonist	GLP1R cytotox	PTHR1 agonist	GLP-1R inv ag
CCOc1ccccc1NC(=O)c1c(NCc2cccs2)sc2c1CCCCC2	·	-15%	-24%	13µM*
Cc1onc(-c2ccccc2)c1C(=O)Nc1cccc(OC(C)C)c1	-4%	-8%	-11%[57.5 µM]	11µM*
Cc1ncsc1C(=O)N1N=C2/C(=C/c3ccc(N4CCOCC4)cc3)CCCC2C1c1ccc(N2CCOCC2)cc1 (centres undefined)	21%	-23%	-6%	-5%
CCCC1([C@H](O)C/C=C/[C@H]2[C@H](O)CC(=O)[C@@H]2CCCCCCC(=O)OC)CCC1	15%	·	·	·
Cc1ccc(NC(=O)C(=O)c2cc(C)n(-c3ccc(F)cc3)c2C)cc1C	·	2%	-80%	?
O=C(CCCSc1nnnn1-c1cccc2ccccc12)c1ccc(F)cc1	10%	-5%	-17%	10µM*
COc1ccc(-n2c(C)cc(C(=O)CN3C(=O)NC4(CCCc5sccc54)C3=O)c2C)cc1 (centres undefined)	4%	-8%	-28%	13µM*
COc1ccccc1NS(=O)(=O)c1cccc(C(=O)N2CCN(C/C=C/c3ccccc3)CC2)c1	-5%	-15%	-17%	?
CSc1cccc(NC(=S)N(CCC(C)C)C2CCN(C(C)C)CC2)c1	-2%	?	i	8.9µM*
COC(=O)c1c(SCC(=O)Nc2ccccc2OC)[nH]c2ccccc2c1=O	·	-11%	i	?
COc1cc(Cl)c(NC(=O)CN(C)S(=O)(=O)c2ccc3c(c2)CCCC(=O)N3)c(OC)c1	-3%	5%	-9%	5%
CCCCCCSc1nnc(-c2cnn(-c3ccccc3)c2-n2cccc2)n1C	-3%	?	-90%	4.5µM*
CC1CCCC(NC(=O)c2cccc(S(=O)(=O)NCc3ccccc3)c2)C1C (centres undefined)	6%	-22%	-39%	11µM*
O=C(NN=C1CCCC1)c1[nH]c2ccc(Br)cc2c1-c1ccccc1	26%	?	-11%	5µM*
O=C(CSc1nnc(Cc2cccs2)n1Cc1ccco1)Nc1ccc(Br)cc1	1%	11%	i	3.5µM*
CCCCC(C)Sc1nc2c([nH]1)c(=S)n(C)c(=O)n2C (centres undefined)	15%	?	-60%	?
Cc1cccc(C)c1OCCCCN1CCNCC1	6%	-2%	-16%	?
C=C(C)CNC(=S)N/N=C1\CCCCc2ccccc21	23%	4µM*	-3%	?
COc1ccc(OC)c(-c2csc(NC(=O)c3ccc(F)cc3)n2)c1	-2%	-19%	-13%	10µM*
Cc1[nH]c2ccc(C(=O)OC(C)C(=O)NCc3ccccc3)cc2c1C (centres undefined)	9%	?	-27%	?
CCCCNC(=O)Nc1ccccc1C(=O)NCCC	-4%	-26%	-2%[57.5 µM]	0%
Cc1c(C(=O)NCc2ccc(F)cc2)sc(=O)n1Cc1ccc(Cl)c(Cl)c1	-1%	-15%	i	10µM*
Cc1ccc(NS(=O)(=O)c2ccc3nc(-c4ccccc4)[nH]c3c2)cc1Cl	-5%	-14%	-91%	10µM*
C=CCC(CC=C)(CNC(=O)C(=O)Nc1cccc(C(F)(F)F)c1)c1ccccc1	·	2%	-10%	1%
